Measurements as given in PubChem BioAssay (Tox21).
Where “and” joins values, the source holds several entries; their conditions need not be identical. Identical values can stand only once. Inconclusive results are not listed. A call without a number means that no potency is given here. The source holds several records for some structures; these can differ, active in one and inactive in another. Calls of active or inactive are those of the source. Unless noted, the call rests on the fitted dose curve.

What was measured:
[1] = qHTS assay to identify small molecule agonists of the vitamin D receptor (VDR) signaling pathway - cell viability counter screen (AID 743224; active means well fitted curve in the direction sought with a large enough effect in the repeat runs; an effect the other way counts as inactive or inconclusive; further: nearly all actives have a fitted effect of over 50% in size; further: potency means the concentration at half of the fitted maximal effect)
Method in brief: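 Cytotoxicity counter screen: VDR-bla cells, 16 h compound exposure at 37C, 5% CO2; CellTiter-Glo luminescence, 30 min RT, same wells as bla read.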

[2] = qHTS assay to identify small molecule antagonists of the vitamin D receptor (VDR) signaling pathway - cell viability counter screen (AID 743225; active means well fitted curve in the direction sought with a large enough effect in the repeat runs; an effect the other way counts as inactive or inconclusive; further: nearly all actives have a fitted effect of over 50% in size)
Method in brief: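 Same-well multiplex: following 16 h treatment of HEK 293T cells carrying a UAS-driven beta-lactamase reporter with compound and agonist (3 nM final), and a 2 h FRET substrate step, CellTiter-Glo was added and luminescence read after 30 min.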

[3] = qHTS assay to identify small molecule agonists of the NFkB signaling pathway (AID 1159509; active means well fitted curve in the direction sought with a large enough effect in the signal ratio in the repeat runs, not every such curve was filed as active; the % refers to the signal ratio; further: series mostly up to about 61 µM)
Method in brief: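 Beta-lactamase reporter assay run in quantitative high-throughput format on an NF-kB-responsive ME-180 line, with 5 hr compound treatment and a FRET-based blue/green fluorescence readout.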

[4] = qHTS assay to identify small molecule agonists of the NFkB signaling pathway - cell viability counter screen (AID 1159515); further: series mostly up to about 61 µM; nearly all actives have a fitted effect of over 55% in size
Method in brief: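 ME-180 NFkB-bla cells, 2,000/well; overnight attach; compound 5 hr, 37 C/5% CO2; LiveBLAzer substrate 1.5 hr RT; then CellTiter-Glo in same wells, 30 min RT, luminescence read.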

[5] = qHTS assay to identify small molecule agonists of the endoplasmic reticulum stress response signaling pathway (AID 1159516; active means well fitted activation curve with a large enough effect in the signal ratio in the repeat runs, not every such curve was filed as active; the % refers to the signal ratio)
Method in brief: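 HeLa ESRE-bla reporter line; cpd 5 h, 37 C/5% CO2; LiveBLAzer B/G FRET substrate 2 h RT; ex 405, em 460/530 nm.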

[6] = qHTS assay to identify small molecule agonists of the endoplasmic reticulum stress response signaling pathway - cell viability counter screen (AID 1159517); further: nearly all actives have a fitted effect of over 50% in size; further: potency means the concentration at half of the fitted maximal effect
Method in brief: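 Steps: seed 1,500 ESRE-bla HeLa cells per well; incubate overnight at 37 C, 5% CO2; add compounds in DMSO for 5 hr; run FRET substrate 2 hr RT; add CellTiter-Glo, wait 30 min, read luminescence.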

[7] = qHTS assay to identify small molecule antagonists of the retinoid-related orphan receptor gamma (ROR-gamma) signaling pathway - cell viability counter screen (AID 1159520; active means well fitted curve in the direction sought with a large enough effect in the repeat runs; an effect the other way counts as inactive or inconclusive; further: nearly all actives have a fitted effect of over 50% in size)
Method in brief: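 Tet-on ROR gamma CHO cells were given compounds for 2 hr, then doxycycline hyclate at 1 uM final, and incubated 16 hr at 37 C. Viability was measured as ATP content by CellTiter-Glo luminescence.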

[8] = target: Nuclear receptor ROR-gamma (Homo sapiens) (UniProt P51449); test: qHTS assay to identify small molecule antagonists of the retinoid-related orphan receptor gamma (ROR-gamma) signaling pathway (AID 1159521; active means well fitted curve in the direction sought with a large enough effect in the repeat runs; an effect the other way counts as inactive or inconclusive; further: nearly all actives have a fitted effect of over 50% in size; further: potency means the concentration at half of the fitted maximal effect)
Method in brief: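 Inducible-expression reporter assay: doxycycline (1 uM final) switched on RORγ in CHO cells bearing a ROR response element-luciferase construct, with test compounds present from 2 h beforehand. Decreased luminescence after 16 h defined antagonist activity.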

[9] = qHTS assay to identify small molecule agonists of the AP-1 signaling pathway - cell viability counter screen (AID 1159525); further: nearly all actives have a fitted effect of over 55% in size
Method in brief: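 Same-well cytotoxicity counter screen of the Tox21 10K library in ME-180 cells. The readout is ATP-dependent luminescence after 5 h compound treatment. Data are normalised to DMSO and tetra n-octyl ammonium bromide controls.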

[10] = qHTS assay to identify small molecule agonists of the AP-1 signaling pathway (AID 1159526); further: potency means the concentration at half of the fitted maximal effect

Row | Structure (SMILES) | Potency [1] | outcome [2] | outcome [3] | outcome [4] | outcome [5] | Potency [6] | outcome [7] | Potency [8] | outcome [9] | Potency [10]
1 | CCn1cc(C(=O)O)c(=O)c2ccc(C)nc21 | inactive | inactive | inactive | inactive | inactive | inactive | inactive | inactive | inactive | inactive
2 | NC(=O)N1c2ccccc2C=Cc2ccccc21 | inactive | inactive | inactive | inactive | inactive | inactive | inactive | inactive | inactive | inactive
3 | COC(=O)C1CCC(C(=O)OC)CC1 (centres undefined) | inactive | inactive | inactive | inactive | inactive | inactive | inactive | inactive | inactive | inactive
4 | CC(C)Cc1ccc(C(C)C(=O)O)cc1 (centres undefined) | – | – | inactive | inactive | inactive | inactive | inactive | inactive | inactive | inactive
5 | Cc1cccc(C)c1O | inactive | inactive | inactive | inactive | inactive | inactive | inactive | inactive | inactive | inactive
6 | CCCCCCCCCCCCCC(=O)OC(C)C | inactive | inactive | inactive | inactive | inactive | inactive | inactive | inactive | inactive | inactive
7 | NC(=O)NO | inactive | inactive | inactive | inactive | inactive | inactive | inactive | inactive | inactive | inactive
8 | N[C@@H](Cc1c[nH]c2ccccc12)C(=O)O | inactive | inactive | inactive | inactive | inactive | inactive | inactive | inactive | inactive | inactive
9 | CC1=C(/C=C/C(C)=C/C=C/C(C)=C/C(=O)O)C(C)(C)CCC1 | inactive | inactive | inactive | inactive | inactive | 43.7 µM (active) | inactive | inactive | inactive | inactive
10 | CCCCOCCOCCSC#N | inactive | inactive | inactive | inactive | inactive | inactive | inactive | inactive | inactive | inactive
11 | CC(O)COc1ccccc1 (centres undefined) | inactive | inactive | inactive | inactive | inactive | inactive | inactive | inactive | inactive | inactive
12 | Cc1c(N(C)C)c(=O)n(-c2ccccc2)n1C | inactive | inactive | inactive | inactive | inactive | inactive | inactive | inactive | inactive | inactive
13 | CC(=O)OC/C=C(C)/C=C/C=C(C)/C=C/C1=C(C)CCCC1(C)C | inactive | inactive | inactive | inactive | inactive | inactive | inactive | inactive | inactive | inactive
14 | Cc1cnc(NC(=O)C2=C(O)c3ccccc3S(=O)(=O)N2C)s1 | – | – | inactive | inactive | inactive | inactive | inactive | inactive | inactive | inactive
15 | CCCCCCCCOc1ccc(C(=O)c2ccccc2)c(O)c1 | inactive and 49 µM (active) | inactive | inactive | inactive | inactive | inactive | inactive | inactive | inactive | inactive
16 | NC(N)=NC(N)=NCCc1ccccc1 | inactive | inactive | inactive | inactive | inactive | inactive | inactive | 30.6 µM (active) | inactive | inactive
17 | CC(C)(C)NCC(O)c1ccc(O)c(CO)c1 (centres undefined) | inactive | inactive | inactive | inactive | inactive | inactive | inactive | inactive | inactive | inactive
18 | CCCCNC(=O)NS(=O)(=O)c1ccc(N)cc1 | inactive | inactive | inactive | inactive | inactive | inactive | inactive | inactive | inactive | inactive
19 | COc1cc(C=O)ccc1O | inactive | inactive | inactive | inactive | inactive | inactive | inactive | inactive | inactive | inactive
20 | CN/C(=C\[N+](=O)[O-])NCCSCc1ccc(CN(C)C)o1 | inactive | inactive | inactive | inactive | inactive | inactive | inactive | inactive | inactive | inactive
21 | COc1ccccc1NC(=O)CC(C)=O | inactive | inactive | inactive | inactive | inactive | inactive | inactive | inactive | inactive | inactive
22 | CC(=O)c1ccc(S(=O)(=O)NC(=O)NC2CCCCC2)cc1 | inactive | inactive | inactive | inactive | inactive | inactive | inactive | inactive | inactive | inactive
23 | O=C(O)CCCCC1CCSS1 (centres undefined) | inactive | inactive | inactive | inactive | inactive | inactive | inactive | inactive | inactive | 27.5 µM (active) and inactive

Row | Structure (SMILES) | Potency [1] | outcome [2] | outcome [3] | outcome [4] | outcome [5] | Potency [6] | outcome [7] | Potency [8] | outcome [9] | Potency [10]
24 | C=C(C)C(N)=O | inactive | inactive | inactive | inactive | inactive | inactive | inactive | inactive | inactive | inactive
25 | COCCOCCOC | inactive | inactive | inactive | inactive | inactive | inactive | inactive | inactive | inactive | inactive
26 | CCCCCCCC(=O)OCC(O)CO (centres undefined) | inactive | inactive | inactive | inactive | inactive | inactive | inactive | inactive | inactive | inactive
27 | Cc1cccc2ccccc12 | inactive | inactive | inactive | inactive | inactive | inactive | inactive | inactive | inactive | inactive
28 | O=c1cc[nH]c(=O)[nH]1 | inactive | inactive | inactive | inactive | inactive | inactive | inactive | inactive | inactive | inactive
29 | c1ccc2[nH]c(-c3cscn3)nc2c1 | inactive | inactive | inactive | inactive | inactive | inactive | inactive | inactive | inactive | inactive
30 | C[C@]12C=CC(=O)C=C1CC[C@@H]1[C@@H]2C(=O)C[C@@]2(C)[C@H]1CC[C@]2(O)C(=O)CO | inactive | inactive | inactive | inactive | inactive | inactive | inactive | inactive | inactive | inactive
31 | CCCCOC(=O)CCCCCCCCC(=O)OCCCC | – | inactive | inactive | inactive | inactive | inactive | inactive | inactive | inactive | inactive
32 | CC1=NN(c2ccccc2)C(=O)C1 | – | inactive | inactive | inactive | inactive | inactive | inactive | inactive | inactive | inactive
33 | NC(=O)c1ccc([N+](=O)[O-])cc1Cl | – | inactive | inactive | inactive | inactive | inactive | inactive | inactive | inactive | inactive
34 | O=C(O)CN(CC(=O)O)CC(=O)O | inactive | inactive | inactive | inactive | inactive | inactive | inactive | inactive | inactive | inactive
35 | CC(C)CC(C)CC(O)CC(C)C (centres undefined) | inactive | inactive | inactive | inactive | inactive | inactive | inactive | inactive | inactive | inactive
36 | C[C@]12C[C@H](O)[C@H]3[C@@H](CCC4=CC(=O)CC[C@@]43C)[C@@H]1CC[C@@H]2C(=O)CO | inactive | inactive | inactive | inactive | inactive | inactive | inactive | 48.6 µM (active) and inactive | inactive | inactive
37 | CC1(C)O[C@@H]2[C@@H](CO[C@@]3(COS(N)(=O)=O)OC(C)(C)O[C@@H]23)O1 | – | inactive | inactive | inactive | inactive | inactive | inactive | inactive | inactive | inactive
38 | CCCCCCCCCCCCCCCCCC(=O)OCC(O)CO (centres undefined) | – | inactive | inactive | inactive | inactive | inactive | inactive | inactive | inactive | inactive
39 | CCc1cc(C(N)=S)ccn1 | inactive | inactive | inactive | inactive | inactive | inactive | inactive | inactive | inactive | inactive
40 | CC(C)(C)CC(C)(C)c1ccc(O)c(-n2nc3ccccc3n2)c1 | – | inactive | inactive | inactive | inactive | inactive | inactive | 49.2 µM (active) and inactive | inactive | inactive
41 | Cn1cnc2c1c(=O)[nH]c(=O)n2C | inactive | inactive | inactive | inactive | inactive | inactive | inactive | inactive | inactive | inactive
42 | CCOC(=O)C(C)(C)Oc1ccc(Cl)cc1 | inactive | inactive | inactive | inactive | inactive | inactive | inactive | inactive | inactive | inactive
43 | NC(=O)OCC(COC(N)=O)c1ccccc1 | inactive | inactive | inactive | inactive | inactive | inactive | inactive | inactive | inactive | inactive
44 | O=C1CCCCCN1 | – | inactive | inactive | inactive | inactive | inactive | inactive | inactive | inactive | inactive
45 | Cc1c(N(C)CS(=O)(=O)O)c(=O)n(-c2ccccc2)n1C | inactive | inactive | inactive | inactive | inactive | inactive | inactive | inactive | inactive | inactive
46 | C=C(C)OC(C)=O | inactive | inactive | inactive | inactive | inactive | inactive | inactive | inactive | inactive | inactive
